Measurements reported in PubChem BioAssay.
Activity calls are given as the source filed them. The rule behind the calls is not given here.

Assay: inhibition of Brca1/Bard1 split-luciferase complementation, confirmation, counter-screen for Mdm2/MdmX interaction inhibitor project, luminescence, single concentration (AID 504668)
Settings: Brca1/Bard1 bimolecular luciferase complementation counterscreen, at 8 µM, stronger effect = higher value

| Structure (SMILES) | inhibition |
| --- | --- |
| O=C(Nc1cccc(Cl)c1)Nc1nnc(CSCCOc2ccc(Cl)cc2)s1 | 23% (active) |
| Cc1ccc(NC(=O)c2ccccc2NS(=O)(=O)c2ccc(F)cc2)cc1S(=O)(=O)N1CCCCC1 | 28.2% (active) |
| Cc1cc(SCC(=O)N/N=C/c2ccc(O)cc2O)nc2ccccc12 | 32.4% (active) |
| O=C1c2ccccc2NC(c2ccc(-c3ccc(Br)cc3)o2)N1O (stereo not given) | 31% (active) |
| Cc1ccc(-c2oc3ccccc3c(=O)c2O)cc1 | 24.8% (active) |
| COc1ccc(NS(=O)(=O)c2cc(NC(=O)c3ccc(Cl)cc3)ccc2N2CCOCC2)cc1 | 26.8% (active) |
| CN1CCN(Cc2cc(COCc3ccccc3)c3cccnc3c2O)CC1 | 29.5% (active) |
| CCN(CC)CCNc1cc(C)nc2c1C(=O)C(=O)C=C2N1CCCCC1 | 28.9% (active) |
| CCN(CC)S(=O)(=O)c1ccc2c(c1)C(=NO)c1cc(S(=O)(=O)N(CC)CC)ccc1-2 | 23.7% (active) |
| O=C(/C(N=Nc1cccc([N+](=O)[O-])c1)=C(/O)c1ccc(Br)cc1)C(F)(F)F | 24.9% (active) |
| COc1ccccc1OCC(=O)N/N=C/c1c(O)ccc2ccccc12 | 27.8% (active) |
| CC[C@@]1(C(=O)OC)N[C@H](CN(C)C(=O)Nc2ccc(C(F)(F)F)cc2)[C@@H]2C(=O)N(Cc3ccccc3)C(=O)[C@@H]21 | 32.2% (active) |
| Cc1ccc(C(=O)N/N=C/c2c(O)ccc3ccccc23)cn1 | 26.6% (active) |
| Cc1cc(C)c2nc(N3CCC(C(=O)NCCCN4CC(C)CC(C)C4)CC3)sc2c1 (stereo not given) | 32.3% (active) |
| COc1cccc(/C=N/NC(=O)c2c(C)nc3ccc(Br)cn23)c1O | 32.3% (active) |
| O=C(NC(Cc1c[nH]c2ccccc12)C(=O)Nc1ccc(OC(F)(F)F)cc1)c1cccs1 (stereo not given) | 25.7% (active) |
| C/C(=N\NC(=O)COc1cccc(C)c1)c1ccc2ccccc2c1O | 33.6% (active) |
| Cc1ccc(C(C)C)cc1OCC(=O)Nc1nnc(C2CC2)s1 | 33.4% (active) |
| COc1cc2c(O)c3c(c(-c4ccc5c(c4)OCO5)c2cc1OC)C(=O)OC3 | 26.1% (active) |
| Cn1nc(-c2ccccn2)nc2c(=O)n(C)c(=O)nc1-2 | 33.8% (active) |

| Structure (SMILES) | inhibition |
| --- | --- |
| Oc1ccc(Br)cc1CNc1cccc2cccnc12 | 25.6% (active) |
| CCOc1ccc(/C=C/C(O)=C2/C(=O)NC3(C)CC2c2ccccc2O3)cc1OC (stereo not given) | 23.4% (active) |
| O=C(NC(Nc1ncc(S(=O)(=O)c2ccc([N+](=O)[O-])cc2)s1)(C(F)(F)F)C(F)(F)F)c1ccc(Cl)cc1 | 29.5% (active) |
| CC1(C)Cc2ccccc2C2=NNC(=O)C2=N1 | 29.2% (active) |
| Cc1nnnn1/C(=C\c1ccccc1)C(=O)OCC(=O)Nc1cccc(S(=O)(=O)N(C)C)c1 | 34% (active) |
| COc1ccccc1[C@@]1(C)ON(c2ccccc2C(F)(F)F)C1=O | 31.6% (active) |
| COC(=O)[C@@H]1C[C@]2(OC(=O)c3ccccc3)C=CC(=O)C[C@@H]2N1C(=O)OCc1ccccc1 | 34.4% (active) |
| CC(=O)Oc1c(C)cc(Cl)cc1C(=O)Nc1ccc([N+](=O)[O-])cc1Cl | 27.7% (active) |
| CCOC(=O)C1=C(C)n2c(s/c(=C/c3cccc([N+](=O)[O-])c3)c2=O)=NC1c1ccc(O)c(OC)c1 (stereo not given) | 26.4% (active) |
| CCC(C)n1c(=O)c(C(=O)Nc2ccccc2S(N)(=O)=O)c(O)c2ccccc21 (stereo not given) | 30.8% (active) |
| O=C(NN=C(c1ccccc1)c1ccccn1)c1ccccc1 | 27.4% (active) |
| Cc1ccc2cccc(NS(=O)(=O)c3ccccc3)c2n1 | 23.1% (active) |
| O=C1c2ccccc2C(=O)c2c(Nc3ccc(CCO)cc3)ccc(O)c21 | 33.2% (active) |
| CCCCCCCCCCC[N+](C)(C)CC/C=C1/c2ccccc2Sc2ccc(Cl)cc21 | 28.6% (active) |
| C=C1C(O)[C@@H]2O[C@]3(CC[C@H](/C=C/C(C)[C@@H]4CC(C)=CC5(O[C@H](C[C@@](C)(O)CO)CCC5O)O4)O3)CC[C@H]2O[C@@H]1C(O)CC(C)[C@H]1OC2(CCCCO2)CCC1C (stereo not given in full) | 33.4% (active) |
| Cc1ccc(O)c(N=Nc2nccs2)c1 | 23.2% (active) |
| CC(=O)NC(c1ccc(C)cc1)c1cc([N+](=O)[O-])c2cccnc2c1O (stereo not given) | 25% (active) |
| COc1cccc(Nc2nc(NCCO)c3ccccc3n2)c1 | 27.7% (active) |
| Cc1ccc(-c2csc(=Nc3cccnc3)n2CCCn2ccnc2)cc1C | 24.3% (active) |
| O=C(Nc1ccccc1)c1ccccc1NS(=O)(=O)c1ccc(Cl)s1 | 27.7% (active) |
